Assay results as given in the OligoGym collection.

molecular target: ZNF20; experiment: pooled miR-30 sensor sort-seq; sequence = guide strand; conditions: shRNA
Note: reference of the scale not given here.

| Sequence | sensor-assay potency score (higher = more potent) |
| --- | --- |
| TTCTATATGGATTCTCTCCATA | -1.01 |
| TTCAATGTTCTGAACTTTCCAT | -0.266 |
| TAGTGCAAGCTTTATCATGTGA | -0.356 |
| TGAAGTTGTGAAGCACATCTAA | -0.501 |
| TAAGACTTAGATTTCTCCTGGG | 0.935 |
| TATTAAGAGATGAATGACCCGT | -0.0204 |
| TTTCTCTCCACTGTGCGTCCTT | -0.157 |
| TTTCTCTTTAGTGCAAGCTTTA | -0.882 |
| TACCACAGTGCTTACATTCATA | -0.662 |
| TTTCTGTACATTCTTTACCATC | -1.72 |
| TTTCACATGGTGTTATTCCAGG | -0.755 |
| TTGTATTACGAAACCATCCAAG | -0.687 |

molecular target: ZNF213; experiment: as above; conditions: shRNA

| Sequence | sensor-assay potency score (higher = more potent) |
| --- | --- |
| TCACTTTGGCCTTTGAGCCCAA | -0.58 |
| TTCGGAATCCCTGCCATCCTCA | -0.738 |
| TGTAGGTCCTCCACCAAGGCGA | -0.787 |
| TTTGAGCCCAAAACCCAGGGTG | -0.556 |
| TGTCTGGCCTGGCACCACCGGC | -1.68 |
| TTTCACTGGCTGCTTCTGTAGG | -0.917 |
| TTGAGCCCAAAACCCAGGGTGG | -1.3 |
| TCGGGTTCCGCCTCCTCCGAGG | -1.19 |
| TCACTGGCTGCTTCTGTAGGTC | -0.833 |
| TAATACTCTTCTGTTGCCCTTT | 0.353 |
| ATCCCTGCCATCCTCATGCTGG | -1.09 |
| TTCTGTAGGTCCTCCACCAAGG | -1.39 |

molecular target: ZNF214; experiment: as above; conditions: shRNA

| Sequence | sensor-assay potency score (higher = more potent) |
| --- | --- |
| TCTTTGATGAGTGTGAAGCTTT | -0.426 |
| TTTTATAGAATTTCTCTTCTGT | 1.04 |
| TCTACTGACATGACATTTGTGT | 0.423 |
| TATACAAGTCTGATCTCTGAGA | -0.855 |
| TTGGATGTCTATACAAGTCTGA | 0.602 |
| TAGAACTGTGACTAAAACCCTT | -0.352 |
| TCTTGTGGAAAACACACCGTGA | -0.342 |
| TAAACTTTGATTAAAGCTGTTA | -0.478 |
| TCTGATGAAAGTGAACTCCGGA | 0.913 |
| TGAGCTGTGACTAAAGTCCTTT | -0.611 |
| TTAACCATTCCTGACACTGGGA | -0.384 |
| TTATAGAATTTCTCTTCTGTGT | -0.222 |

molecular target: ZNF219; experiment: as above; conditions: shRNA

| Sequence | sensor-assay potency score (higher = more potent) |
| --- | --- |
| TATCGCTGCAGATCCAGCTCGC | 0.347 |
| TAGAGTTGAAGCGGAAGCGCTT | -0.695 |
| TTTATTGGGGACACGACTCTGC | 0.537 |
